In PubChem BioAssay AID686978 (National Center for Advancing Translational Sciences (NCATS), 2013):
The whole screen tested about 420,000 compounds, of which about 64,000 (15%) were called active. Another 27% or so got no clear call; they are omitted. The list is a sample of the results. A number with no mark means an inactive call. The call rests on the fitted dose curve; in most records, active means well fitted inhibition curve with a large enough effect; inconclusive means small, poorly fitted or top-dose-only effect; inactive means flat fitted curve, though single readings scatter.

Experiment: qHTS for Inhibitors of human tyrosyl-DNA phosphodiesterase 1 (TDP1): qHTS in cells in absence of CPT; further: nearly all actives have a fitted effect of over 55% in size
Settings: DT40 Tdp1-/- hTDP1 cells, no CPT, ATP luminescence, 48 h; activity change, negative = growth inhibition: at 46.2 µM (top of the series)
In short: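 Chicken DT40 Tdp1-/- cells complemented with human TDP1, screened without camptothecin (DMSO vehicle only), 400 cells/well. Compounds pin-transferred, cells incubated at 37 °C for at least 48 hr. Growth read as ATP-dependent luminescence (CellTiter-Glo, 30 min at RT).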
On the % scale 0 is the no-effect control and ±100 the full control effect; potency means the concentration at half of the fitted maximal effect.

Row | SMILES | activity change, negative = growth inhibition | Potency
1 | CN(C)CCCNC(=O)c1ccc2[nH]c3ccccc3c2c1 | -12.1% | –
2 | COc1ccc(C)cc1NC(=O)CN(C)S(=O)(=O)c1ccc2c(c1)n(C)c(=O)c(=O)n2C | 6.24% | –
3 | COc1ccc(NC(=O)CCNC(=O)Cn2cnc3sc4c(c3c2=O)CCCC4)cc1OC | -4.24% | –
4 | Cc1ccc(N)cc1-n1c(C)ccc1C | -17.2% | –
5 | O=C1C2C3C=CC(C4CC34)C2C(=O)N1/N=C/c1ccc(-c2ccccc2[N+](=O)[O-])o1 (stereo unspecified) | – | 18.4 µM (active)
6 | O=C(NC1CCN(Cc2ccccc2)CC1)c1c(F)cccc1F | -0.567% | –
7 | CCOC(=O)C1CN(S(=O)(=O)c2ccc(OC)cc2)c2cc(Cl)ccc2O1 (stereo unspecified) | – | 20.6 µM (active)
8 | Cc1cccc(N2CCN(C(=O)CCS(=O)(=O)c3ccc4c(c3)NC(=O)C(C)S4)CC2)c1C (stereo unspecified) | – | 25.9 µM (active)
9 | CCOC(=O)Cn1c(SC)nc2sc3c(c2c1=O)CC(C)(C)OC3 | – | 14.6 µM (active)
10 | CC(C)c1cc(C(=O)N(C)C2CCCN(Cc3ccccc3F)C2)n(C)n1 (stereo unspecified) | – | 25.9 µM (active)
11 | COc1cccc(OC)c1C(=O)Nc1sc2c(c1C(N)=O)CCCC2 | -1.68% | –
12 | COCCN(C(=O)C(C)C)c1nnc(-c2ccc(C(C)(C)C)cc2)s1 | – | 20.6 µM (active)
13 | CC(C)(C)C(=O)Nc1ccc(-c2cn3cccnc3n2)cc1 | -10.1% | –
14 | O=c1c(-c2cccs2)nc2cnc(Oc3ccccc3)nc2n1-c1ccccc1 | -6.07% | –
15 | CCOc1cc(NC(=S)NCc2ccco2)c(OCC)cc1NC(=O)c1ccco1 | -26.8% | –
16 | Cc1cc([N+](=O)[O-])c(N2CCC[C@@H]2C(=O)O)c([N+](=O)[O-])c1 | -16.3% | –
17 | Cc1nc2cc(NC(=O)CSc3nc4c(C)cccc4cc3C#N)ccc2s1 | -16.2% | –
18 | O=C(NNC(=O)c1ccc(Cl)nc1)c1ccc(Br)cc1 | -8.99% | –
19 | O=C(NC(Cc1ccc(O)cc1)C(=O)O)/C(=C/c1ccccc1)NC(=O)c1ccccc1 (stereo unspecified) | 3.55% | –
20 | O=C(NCCc1ccc(Cl)cc1)c1ccc2c(c1)N(Cc1ccc(F)cc1)C(=O)CS2 | – | 29.1 µM (active)
21 | CC(C)(C)c1cc(C(=O)N/N=C/c2ccc([N+](=O)[O-])s2)n[nH]1 | – | 11.6 µM (active)
22 | O=C(COC(=O)c1ccccc1SCC(=O)NC1CCCCC1)NC1CCCCC1 | -14.5% | –

Row | SMILES | activity change, negative = growth inhibition | Potency
23 | COc1cncc(-c2cnc3sc(NCCc4ccccn4)nn23)c1 | – | 13 µM (active)
24 | CCOc1ccc2[nH]c(=O)c(CN(CCCO)S(=O)(=O)c3ccc(F)cc3)cc2c1 | – | 16.4 µM (active)
25 | Cc1ccc(C(=O)N2CCC(n3nccc3NC(=O)Nc3cccc(F)c3)CC2)cn1 | 10.4% | –
26 | Cc1ccc(S(=O)(=O)N2CCN(CC(=O)N/N=C/c3ccc(Br)s3)CC2)cc1 | – | 14.6 µM (active)
27 | O=C(NCCc1ccccc1)c1ccc(NC2=NC3CS(=O)(=O)CC3S2)cc1 (stereo unspecified) | -3.78% | –
28 | C=CCN(CC=C)C(=O)CN1C(=O)c2ccccc2C1=O | -3.75% | –
29 | CC(C)CC[n+]1ccn(C2=C([O-])c3ccccc3C(=O)/C2=N\S(=O)(=O)c2ccccc2)c1 | – | 10.3 µM (active)
30 | CS(=O)(=O)N1CCN(C(=O)c2cc3ccccc3oc2=O)CC1 | -3.02% | –
31 | Cc1cccc(NC(=O)c2cc(N3C(=O)CCC3=O)ccc2Cl)n1 | -0.716% | –
32 | C/C=C1\C2C=C(C)CC1(N)c1ccc(=O)[nH]c1C2 (stereo unspecified) | -12.4% [at 92.5 µM] | –
33 | CCN(CC(=O)NCCc1ccccc1)S(=O)(=O)c1ccc(C)cc1 | -8.2% | –
34 | COc1cccc(CNC(=O)CN2C(=O)CCc3cc(S(=O)(=O)N4CCOCC4)ccc32)c1 | -0.508% | –
35 | Cc1ccc(S(=O)(=O)/N=C(\N)c2ccc(F)cc2)cc1 | 7.02% | –
36 | COc1ccc(-n2nc3c(N4CCC(C(=O)NCc5ccccc5)CC4)nnc(C)c3c2C)cc1 | 0.177% | –
37 | COc1ccc(N2CCN(C(=O)C3CCN(C(=O)c4ccccc4Cl)CC3)CC2)cc1 | -22.1% | –
38 | CCCCN(CC)CCCNC(=O)c1ccc(CSc2nc3ccncc3[nH]2)cc1 | -13.3% | –
39 | Brc1ccccc1C1N=C(c2ccccc2)NO1 (stereo unspecified) | -17.2% | –
40 | Fc1ccccc1CCNc1nnnn1-c1ccccc1 | -15.3% | –
41 | Cc1sc2ncnc(SCC(=O)Nc3ccc(CN4CCCC4)cc3)c2c1C | 1.26% | –
42 | CC(C)(C)N(Cc1ccccc1)C(=O)c1ccncc1 | 8.21% | –
43 | O=C(CN1CCN(S(=O)(=O)c2cc(Cl)ccc2Cl)CC1)c1ccc(O)c(O)c1 | – | 2.59 µM (active)
44 | Cc1cc(=O)oc2cc(OC(C)C(=O)NCCc3ccc(S(N)(=O)=O)cc3)ccc12 (stereo unspecified) | 15.8% | –

Row | SMILES | activity change, negative = growth inhibition | Potency
45 | COC(=O)C1=C(C)N(c2ccc(C)cc2)/C(=C/c2ccc(O)cc2)C1=O | – | 20.6 µM (active)
46 | CC(CO)(CO)NC(=O)c1ccc(=O)[nH]n1 | 7.23% | –
47 | CC(=O)Nc1ccc(NC(=O)c2ccc3c(c2)C(=O)N(c2ccccc2C)C3=O)cc1 | 5.82% | –
48 | C=CCNC(=S)NNc1ncnc2sc3c(c12)CC(C)(C)OC3 | – | 5.17 µM (active)
49 | CC(=O)NC(CC(=O)Nc1nccs1)c1ccccc1 (stereo unspecified) | -1.06% | –
50 | CSc1nc(-c2ccc(F)cc2)nc2c1Cc1c(CO)cnc(C)c1O2 | -1.83% | –
51 | Cc1nn2c(=O)cc(COC(=O)c3ccccc3NC(=O)COc3ccccc3C)nc2s1 | -1.12% | –
52 | COc1cccc(NC(=S)NC(=O)c2c(Cl)c(C)nn2C)c1 | -8.21% | –
53 | O=C(Cn1nc(C(=O)O)c2ccccc2c1=O)Nc1ccc(F)cc1 | 14.5% | –
54 | Cn1nccc1CNC(=O)c1ccnn1C | 8.62% | –
55 | c1csc(CN2CCN(Cc3cccs3)C2c2cccs2)c1 | 9.91% | –
56 | O=C(NCc1ccc(Cl)cc1)c1ccc2c(c1)nnn2C1CCCC1 | -27.9% | –
57 | COc1ccc(CNC(=O)CN(Cc2ccccc2Cl)C(=O)c2csnn2)cc1 | -19.7% | –
58 | O=C(Nc1cccc(NC(=O)c2cccc(F)c2)c1)c1ccccc1 | -9.75% | –
59 | Nc1ncnc2nnsc12 | -6.84% | –
60 | CC(=O)Nc1ccc(OCC(O)CN2CCN(c3ccccc3Cl)CC2)cc1 (stereo unspecified) | -24.4% | –
61 | COc1cc(NC(=O)COC(=O)c2cnc(C)cn2)c(C)cc1[N+](=O)[O-] | 15.3% | –
62 | CCOc1ccc(NC(=O)c2ccc(CSc3nnnn3C)cc2)cc1 | -21% | –
63 | CC(C)COc1ccc(C(=O)OCC(=O)NCCC2=CCCCC2)cc1 | -16.4% | –
64 | COc1cccc(-c2ccc(C#N)c(SCC(=O)NCCc3ccc(Cl)cc3)n2)c1 | -8.31% | –
65 | COc1ccc(C(=O)COC(=O)c2nn(C)c(=O)c3ccccc23)c(OC)c1 | 5.24% | –
66 | CC(C)c1ccc(NS(=O)(=O)c2cn(C)c(=O)n(C)c2=O)cc1 | -14.9% | –
